# Several values for one entry are separate records, joined by “and”; a condition that tells them apart may be missing. Equal entries are not always repeated.
# Legend:
# Type in all cases: functional
# [1] = tested on: Plasmodium falciparum; assay: GSK_TCMDC: Inhibition of Plasmodium falciparum 3D7 in whole red blood cells, using parasite LDH activity as an index of growth. Test compounds present at 2uM
# [2] = tested on: Plasmodium falciparum; assay: GSK_TCMDC: Inhibition of Plasmodium falciparum Dd2 in whole red blood cells, using parasite LDH activity as an index of growth. Test compounds present at 2uM
# [3] = tested on: HepG2; assay: GSK_TCMDC: Percent inhibition of human HepG2 cell line. Test compounds present at 10uM.
Compound,Inhibition [1],Inhibition [2],Inhibition [3]
CCC(C)C(COC(=O)c1cc(OC)c(OC)c(OC)c1)N(C)CCN(C)C(COC(=O)c1cc(OC)c(OC)c(OC)c1)C(C)CC.Cl (stereo not given),84%,45%,20%
Clc1ccc(Cc2nc3ccccc3[nH]2)cc1Cl,98%,2%,5%
O=C(Cc1ccccc1)NC(CCN1CCC(NC(=O)c2ccc(Cl)cc2)CC1)c1ccc(Cl)c(Cl)c1 (stereo not given),85%,23%,17%
Nc1cc(-c2cc3c(OCc4ccccc4)cccc3[nH]2)ccn1,85%,15%,23%
CC(C)(C)c1ccc(CN2CCCCC(NC(=O)c3cc(-c4cccc(Cl)c4)cs3)C2)cc1.O=C(O)C(F)(F)F (stereo not given),96%,60%,11%
FC(F)(F)c1ccc2[nH]c(-c3ccc(-c4cccc(CNCCN5CCNCC5)c4)s3)nc2c1.O=C(O)C(F)(F)F,91%,39%,22%
CC(C)C[C@H]1C(=O)N[C@H](C2Cc3ccccc3C2)C(=O)N1[C@@H](C(=O)Nc1ccccc1OCc1ccccc1)c1ccc(F)cc1F,90%,67%,12%
Nc1cccc(CNCc2cccc(-c3cccc(-c4nc5ccccc5[nH]4)c3)c2)c1.O=C(O)C(F)(F)F,100%,84%,1%
OC(CN(Cc1ccccc1)Cc1ccccc1)Cn1c2ccc(Cl)cc2c2cc(Cl)ccc21 (stereo not given),89%,95%,5%
O=C(Nc1cccc(-c2nn3ncccc3c2-c2ccnc(Nc3ccc(N4CCOCC4)cc3)n2)c1)c1c(F)cccc1F,100%,75%,75%
COc1ccc2cc(C(C)NC3CCN(c4cccc(NC(=O)c5ccncc5)c4)CC3)ccc2c1 (stereo not given),91%,6%,13%
CCCc1cc(NC2CCN(C)CC2)nc(Nc2ccc(C)cc2)n1,100%,20%,25%
O=C(Nc1ccc2c(c1)CCN2C1CCN(Cc2cc(F)cc(F)c2F)C1)c1ccco1 (stereo not given),96%,95%,0%
O=C(Nc1ccc(-c2ccccc2)cc1)Nc1cccc(Cn2cnc(N3CCCNCC3)cc2=O)c1.O=C(O)C(F)(F)F,88%,13%,8%
COc1cc2nc(N3CCC(CNC(=O)c4ccc(C(C)=O)cc4)CC3)nc(N)c2cc1OC.O=C(O)C(F)(F)F,96%,15%,10%
Cc1cc(N[C@@H](CC(C)C)C(=O)Nc2ccccc2)nc(NCCc2ccc(F)cc2)n1.O=C(O)C(F)(F)F,100%,94%,8%
CCCCc1cc(=O)oc2cc(C)cc(OCc3ccccc3F)c12,92%,78%,8%
Cc1noc(C)c1-c1ccc2c(Nc3ccccc3C(C)(C)C)c(C(=O)NCc3ccc(OC(C)C)cc3)cnc2c1.Cl,100%,98%,0%
COc1ccc(CNC2CCN(C)CC2)cc1-c1ccc(S(=O)(=O)NC2CCC2)cc1.O=C(O)C(F)(F)F,98%,76%,58%
CCOC(=O)c1ccc(NC(=O)Nc2ccc(-c3cccc(-c4nc5cccc(C)c5[nH]4)c3)cc2)cc1,100%,100%,91%

Compound,Inhibition [1],Inhibition [2],Inhibition [3]
CCc1cn2c3c(cc(C(=O)N[C@@H](Cc4ccccc4)[C@H](O)CNC4CCOCC4)cc13)N(CC(F)(F)F)S(=O)(=O)CC2.O=CO,98%,98%,4%
COc1ccc2nccc(N3CCC(O)(CCNCc4ccc5c(n4)NC(=O)CO5)CC3)c2n1.Cl,100%,24%,18%
CC(C(=O)N1CCCC1)N1CCN(S(=O)(=O)c2ccc(C(C)(C)C)cc2)CC1 (stereo not given),98%,86%,4%
O=C(Nc1cccc(OC2CCN(Cc3ccsc3)CC2)c1)c1ccc(C(F)(F)F)cc1.O=C(O)C(F)(F)F,98%,5%,25%
CC(C)(CNC(=O)[C@@H]1CCCCN1)c1nc(-c2ccc(Cl)c(O)c2)c(-c2ccncc2)[nH]1.Cl,97%,96%,0%
O=C(O)C(F)(F)F.O=C1CCCN1CCCNCc1cccc(-c2cccc(-c3nc4cc(C(F)(F)F)ccc4[nH]3)c2)c1,100%,90%,28%
CCOc1ccc(-c2nonc2NC(=O)c2ccc(F)cc2)cc1OCC,100%,99%,36%
CN(C)c1ccc(CN2CCC(CNC(=O)c3cc(-c4ccccc4Cl)cs3)C2)cc1.O=C(O)C(F)(F)F (stereo not given),91%,5%,29%
CC(C)(O)CC(C)(C)c1cc(Cl)ccc1O,96%,1%,5%
Cc1ccc(-c2nc(NC(=O)Nc3ccc(C(F)(F)F)cc3)sc2C)cc1Cl,99%,86%,29%
O=C(Nc1cccc(-c2cccc(-c3nc4ccccc4[nH]3)c2)c1)Nc1ccc(Cl)c(Cl)c1,100%,98%,78%
COc1ccc(O)c(Cc2cnc3nc(N)[nH]c(=O)c3c2C)c1.CS(=O)(=O)O,96%,6%,30%
CCc1nc(N)nc(N)c1-c1ccc(F)cc1,96%,0%,52%
CS(=O)(=O)Nc1cccc(-c2cnc3[nH]cc(-c4cc(N)cc(C(=O)O)c4)c3c2)c1,96%,96%,40%
CC(C)(CNCc1ccc(OC(F)(F)F)cc1)c1nc(-c2ccc(Cl)c(O)c2)c(-c2ccncc2)[nH]1.Cl,100%,99%,38%
C[C@H]1CN(Cc2cccc(-c3cc(CNC(=O)c4cccc(CN5CCN(C/C=C/c6ccccc6)CC5)c4)ccc3F)c2)CCN1.O=C(O)C(F)(F)F,98%,46%,98%
O=C(O)C(F)(F)F.O=C1CCCN1CCCNCc1cccc(-c2cccc(-c3nc4cc(F)ccc4[nH]3)c2)c1,100%,69%,6%
CC(C)C[C@H](NC(=O)c1cccc(F)c1)C(=O)N[C@H](/C=N/NC(=O)c1ccccc1)CCc1ccccc1,93%,71%,0%
CC[C@H](C)CNC(=O)c1ccnc(-c2ccc(CN3CCC(N4CCCC4)CC3)cc2)c1.O=C(O)C(F)(F)F,99%,84%,13%
Cc1ccc(-c2nnc(-c3ccc(C(=O)NC4CCN(Cc5ccc(C#N)cc5)CC4)cc3)o2)cc1Br,91%,7%,41%

Compound,Inhibition [1],Inhibition [2],Inhibition [3]
CCOc1ccccc1C=CC(=O)Nc1ccc2nc(N3CCN(C)CC3)cc(C)c2c1,100%,91%,16%
COc1ccc(NC(=O)C2c3ccccc3C(=O)N(C3CCCC3)C2c2cccs2)cc1OC (stereo not given),90%,96%,0%
O=C(NCCCCN1CCC(c2ccc3c(c2OCCO)CCCC3)CC1)c1sc(-c2ccc(C(F)(F)F)cc2)nc1CO,95%,20%,37%
O=C(Nc1cccc(Oc2ccccc2)c1)N[C@H]1CCN(Cc2ccc(OCCCN3CCCCC3)cc2)C1,100%,70%,94%
CN(C)CCOc1cc(NC(=O)Nc2ccc3c(c2)CCCC3=O)ccc1I,94%,31%,29%
Cc1c(C(=O)N2CCCC(C(F)(F)F)C2)sc2cccc(F)c12 (stereo not given),99%,89%,0%
CO/C(=C\C=C\c1cc2cc(Cl)c(Cl)cc2[nH]1)C(=O)NCCCNC12CC3CC(CC(C3)C1)C2,99%,76%,29%
O=C(NCc1ccc(C(=O)NC2CCCCC2)cc1)c1ccc(O)c(-c2ccc(Cl)c(Cl)c2)c1,93%,0%,5%
O=C(N[C@@H](CC1CCCCC1)C(=O)NCc1cccc(C(F)(F)F)c1)c1ccc(O)c(-c2ccc(Cl)c(Cl)c2)c1,98%,100%,0%
O=C(Cc1cccnc1)Nc1cccc(-c2cccc(-c3nc4cc(C(F)(F)F)ccc4[nH]3)c2)c1,99%,38%,42%
Cc1nnc(-c2ccc3ccccc3c2)c2cn(-c3cccc([N+](=O)[O-])c3)nc12,91%,67%,29%
Cc1cc(Nc2ccc(C)c(C)c2)n2nc(C)nc2n1,95%,45%,10%
CN(C)Cc1cccc(-c2ccc(NC(=O)c3ccc4c(=O)n(C5CCCCC5)cnc4c3)cc2)c1,96%,53%,92%
C#CC(C)(CO)N1CCCC1 (stereo not given),95%,1%,10%
COc1ccc(C2CC(=O)C3=C(C2)NC(C)=C(C(=O)OC(C)C)C3c2c(F)cccc2Cl)cc1OC (stereo not given),93%,81%,0%
O=C(Cc1ccccc1)NC(CCN1CCC(O)(c2cccc(C(F)(F)F)c2)CC1)c1ccc(Cl)c(Cl)c1 (stereo not given),96%,32%,25%
O=C(/C=C/c1ccc(Cl)c(Cl)c1)NCCCCCN1CCC(c2c[nH]c3ccccc23)C(O)C1 (stereo not given),96% and 99%,9% and 0%,34% and 12%
OC(CN1CCN(C2CCCCC2)CC1)Cn1c2ccccc2c2cc(Br)ccc21 (stereo not given),97%,89%,14%
CC(C)(CNC(=O)C1CCN(CCOc2ccc(F)c(F)c2)CC1)c1nc(-c2ccc(Cl)c(O)c2)c(-c2ccncc2)[nH]1.Cl,100%,19%,41%
CC(C)CNC(=O)c1cncc(-c2ccc(CN3CCC(N4CCCC4)CC3)cc2)c1.O=C(O)C(F)(F)F,100%,42%,25%
